# Measurements taken from PubChem BioAssay AID1508625 (Wald Lab, School of Medicine, Case Western Reserve …, 2021).
# Experiment: enhancers of NK cell killing of ovarian tumor cells, primary screen, imaging, OVCAR3, primary NK cells, calcein-AM imaging (AID 1508625);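 note: compound given to NK cells 16 h before adding targets at 1.5 to 1 ratio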
# Settings: OVCAR3 lysis by primary NK cells, at 5 µM; z-score: measured here: robust Z-score, single-point normalisation
Compound,"corrected activity, negative = more killing [%]",z-score
O=C(Nc1ccc(N2CCN(Cc3ccccc3Cl)CC2)cc1)c1ccco1,1.61,0.895
Cc1nn2c(N)cc(-c3ccccc3)nc2c1-c1ccccc1,-0.835,-0.365
Cc1c(C(=O)OC(C)C)sc(NC(=O)c2cc3ccccc3c(=O)o2)c1C(=O)OC(C)C,-4.01,-1.65
CCOC(=O)c1ccc(N=c2oc3ccccc3cc2C(=O)Nc2ccccc2)cc1,2.85,1.01
COc1cc(C(=S)N2CCCCC2)ccc1OC(=O)c1ccc(C)cc1,-4.49,-1.39
COCCCNCCOc1c(Cl)cc(C)cc1Br,-4.25,-1.58
COc1ccc(-n2c(=S)[nH]c3cc(C(=O)Nc4cc(C(N)=O)ccc4OC)ccc3c2=O)c(OC)c1,-3.49,-1.11
CC(=O)CSc1nc(-c2cccs2)cc(C(F)(F)F)c1C#N,-1.56,-0.485
c1ccc(-c2ccccc2OCCN2CCNCC2)cc1,1.89,1.05
Nc1cc(OC(=O)c2cccs2)nn1S(=O)(=O)c1ccccc1,-4.31,-1.37
COc1ccc(Nc2ccncc2[N+](=O)[O-])cc1,-5.75,-3.2
O=C(Nc1ccc2c(c1)OCCO2)c1cc2cc3ccc(Cl)cc3nc2o1,-3.48,-0.854
COc1cc(NC(=O)C(C)Oc2cccc(Cl)c2)cc(OC)c1 (stereo not drawn),-3.89,-2.16
C=CCn1c(COc2cccc3cccnc23)nnc1SCC(=O)OC,-7.09,-2.01
O=C1OC(c2cccc(Cl)c2)=NC1=Cc1ccc(F)cc1,-4.47,-1.9
Cn1c(=O)c2c(nc(Oc3ccc(Cl)cc3)n2Cc2ccccc2Br)n(C)c1=O,-3.02,-0.9
Cc1ccc(-c2sc3nc(-c4ccccc4)ccc3c2N)c(C)c1,-3.23,-1.23
Cc1ccc(C2C(C(=O)c3ccco3)=C(O)C(=O)N2c2nnc(C)s2)cc1 (stereo not drawn),-5.27,-2.29
CCC1CCCCN1C(=O)c1cc2c(=O)n3ccccc3nc2s1 (stereo not drawn),-5.2,-1.47
CC(C)(C)NC(=O)CSc1nc2ccc(Cl)cc2o1,-2.67,-0.828
CCOc1ccc(C2C(=C(O)c3ccc(Cl)cc3)C(=O)C(=O)N2c2nc3ccccc3s2)cc1 (stereo not drawn),-4.47,-1.71
Cc1cc(Cl)ccc1OCC(=O)Nc1cccc2c1C(=O)c1ccccc1C2=O,-3.52,-1.45

Compound,"corrected activity, negative = more killing [%]",z-score
Cc1ccc(C(=O)Oc2cccc(C(=S)N3CCOCC3)c2)cc1,1.48,0.458
O=C(Nc1ccccc1-c1nc2ccccc2[nH]1)c1ccc(S(=O)(=O)N2CCCC2)cc1,0.864,0.306
Cc1ccc(-n2cnc3cc(C(=O)NCC4CCCO4)ccc32)cc1Cl (stereo not drawn),-0.997,-0.269
COc1ccc(-c2ccc3c(N)c(C(=O)Nc4ccc(Br)cc4)sc3n2)cc1,-3.35,-1
Cc1occc1C(=O)N1N=C(C2CC2)CC1(O)C(F)(F)F (stereo not drawn),-2.75,-1.13
COc1ccc(NC(=O)c2sc3cc([N+](=O)[O-])ccc3c2Cl)c(OC)c1,-2.66,-0.942
COc1ccc(-c2csc(Nc3ncccn3)n2)cc1OC,-2.57,-1.15
CCc1ccc(-n2c(CCC(=O)O)ccc2-c2ccc(F)cc2)cc1,-1.11,-0.331
CN1C(=O)C(=O)C(=C(O)c2ccc(Br)cc2)C1c1ccccc1 (stereo not drawn),-1.99,-0.867
COc1ccccc1NC(=O)c1ccccc1NC(=O)c1ccc(F)cc1,-2.61,-1.45
CCN1CCN(C(=O)C2c3ccccc3C(=O)N(C)C2c2cccs2)CC1 (stereo not drawn),-7.01,-1.74
CCN(CC)C(=O)CSc1nnc(-c2ccccc2)o1,-4.29,-1.86
COc1ccc(N2CCN(C(=O)c3ccc4ccccc4n3)CC2)cc1,-1.53,-0.85
CCc1noc(C)c1C(=O)N1CC(C)OC(C)C1 (stereo not drawn),-2.62,-1.08
CCC(=O)Nc1ccccc1C(=O)C(=O)Nc1ccccc1,-1,-0.557
N[n+]1cnn(CC(=O)c2ccccc2)c1,-7.75,-2.46
Cc1cc(OCCCN2CCCCCC2)ccc1[N+](=O)[O-],0.702,0.391
C=CCN1C(=O)C(=Cc2ccc(OCc3ccccc3Cl)c(OC)c2)SC1=S,-6.24,-1.98
Cn1c(SCC(=O)Nc2cccc3ccccc23)nc2c([nH]c3ccccc32)c1=O,-9.34,-2.32
C=CCNC(=O)c1ccc2snnc2c1,-1.6,-0.478
CN(C(=O)Cn1ncc2c(=O)oc3ccccc3c21)c1ccc(Br)cc1,-6.99,-1.72
O=C(O)c1ccc(S(=O)(=O)c2ccc3c(c2)C(=O)N(CC2CCCO2)C3=O)cc1 (stereo not drawn),0.388,0.146
